Data as given in the supplement of paper PMC11732987, “Enantioselective OTUD7B fragment discovery through chemoproteomics screening and high-throughput optimisation” (Communications Chemistry, 2025).

What was measured:
Assay in all cases: log2 ratio of Biotin-Ahx-Ub-VS probe labelling (fragment/DMSO); higher = less target engagement (more negative = stronger competition), active = hit call of the paper (q ≤ 0.05, log2 ratio ≤ -1)
Conditions in all cases: compound concentration: 200 uM; treatment time: 3 h
USP34 = USP34 (UniProt Q70CQ2)
Chain of USP34 (Q70CQ2 whole entry, the tested form may be a part): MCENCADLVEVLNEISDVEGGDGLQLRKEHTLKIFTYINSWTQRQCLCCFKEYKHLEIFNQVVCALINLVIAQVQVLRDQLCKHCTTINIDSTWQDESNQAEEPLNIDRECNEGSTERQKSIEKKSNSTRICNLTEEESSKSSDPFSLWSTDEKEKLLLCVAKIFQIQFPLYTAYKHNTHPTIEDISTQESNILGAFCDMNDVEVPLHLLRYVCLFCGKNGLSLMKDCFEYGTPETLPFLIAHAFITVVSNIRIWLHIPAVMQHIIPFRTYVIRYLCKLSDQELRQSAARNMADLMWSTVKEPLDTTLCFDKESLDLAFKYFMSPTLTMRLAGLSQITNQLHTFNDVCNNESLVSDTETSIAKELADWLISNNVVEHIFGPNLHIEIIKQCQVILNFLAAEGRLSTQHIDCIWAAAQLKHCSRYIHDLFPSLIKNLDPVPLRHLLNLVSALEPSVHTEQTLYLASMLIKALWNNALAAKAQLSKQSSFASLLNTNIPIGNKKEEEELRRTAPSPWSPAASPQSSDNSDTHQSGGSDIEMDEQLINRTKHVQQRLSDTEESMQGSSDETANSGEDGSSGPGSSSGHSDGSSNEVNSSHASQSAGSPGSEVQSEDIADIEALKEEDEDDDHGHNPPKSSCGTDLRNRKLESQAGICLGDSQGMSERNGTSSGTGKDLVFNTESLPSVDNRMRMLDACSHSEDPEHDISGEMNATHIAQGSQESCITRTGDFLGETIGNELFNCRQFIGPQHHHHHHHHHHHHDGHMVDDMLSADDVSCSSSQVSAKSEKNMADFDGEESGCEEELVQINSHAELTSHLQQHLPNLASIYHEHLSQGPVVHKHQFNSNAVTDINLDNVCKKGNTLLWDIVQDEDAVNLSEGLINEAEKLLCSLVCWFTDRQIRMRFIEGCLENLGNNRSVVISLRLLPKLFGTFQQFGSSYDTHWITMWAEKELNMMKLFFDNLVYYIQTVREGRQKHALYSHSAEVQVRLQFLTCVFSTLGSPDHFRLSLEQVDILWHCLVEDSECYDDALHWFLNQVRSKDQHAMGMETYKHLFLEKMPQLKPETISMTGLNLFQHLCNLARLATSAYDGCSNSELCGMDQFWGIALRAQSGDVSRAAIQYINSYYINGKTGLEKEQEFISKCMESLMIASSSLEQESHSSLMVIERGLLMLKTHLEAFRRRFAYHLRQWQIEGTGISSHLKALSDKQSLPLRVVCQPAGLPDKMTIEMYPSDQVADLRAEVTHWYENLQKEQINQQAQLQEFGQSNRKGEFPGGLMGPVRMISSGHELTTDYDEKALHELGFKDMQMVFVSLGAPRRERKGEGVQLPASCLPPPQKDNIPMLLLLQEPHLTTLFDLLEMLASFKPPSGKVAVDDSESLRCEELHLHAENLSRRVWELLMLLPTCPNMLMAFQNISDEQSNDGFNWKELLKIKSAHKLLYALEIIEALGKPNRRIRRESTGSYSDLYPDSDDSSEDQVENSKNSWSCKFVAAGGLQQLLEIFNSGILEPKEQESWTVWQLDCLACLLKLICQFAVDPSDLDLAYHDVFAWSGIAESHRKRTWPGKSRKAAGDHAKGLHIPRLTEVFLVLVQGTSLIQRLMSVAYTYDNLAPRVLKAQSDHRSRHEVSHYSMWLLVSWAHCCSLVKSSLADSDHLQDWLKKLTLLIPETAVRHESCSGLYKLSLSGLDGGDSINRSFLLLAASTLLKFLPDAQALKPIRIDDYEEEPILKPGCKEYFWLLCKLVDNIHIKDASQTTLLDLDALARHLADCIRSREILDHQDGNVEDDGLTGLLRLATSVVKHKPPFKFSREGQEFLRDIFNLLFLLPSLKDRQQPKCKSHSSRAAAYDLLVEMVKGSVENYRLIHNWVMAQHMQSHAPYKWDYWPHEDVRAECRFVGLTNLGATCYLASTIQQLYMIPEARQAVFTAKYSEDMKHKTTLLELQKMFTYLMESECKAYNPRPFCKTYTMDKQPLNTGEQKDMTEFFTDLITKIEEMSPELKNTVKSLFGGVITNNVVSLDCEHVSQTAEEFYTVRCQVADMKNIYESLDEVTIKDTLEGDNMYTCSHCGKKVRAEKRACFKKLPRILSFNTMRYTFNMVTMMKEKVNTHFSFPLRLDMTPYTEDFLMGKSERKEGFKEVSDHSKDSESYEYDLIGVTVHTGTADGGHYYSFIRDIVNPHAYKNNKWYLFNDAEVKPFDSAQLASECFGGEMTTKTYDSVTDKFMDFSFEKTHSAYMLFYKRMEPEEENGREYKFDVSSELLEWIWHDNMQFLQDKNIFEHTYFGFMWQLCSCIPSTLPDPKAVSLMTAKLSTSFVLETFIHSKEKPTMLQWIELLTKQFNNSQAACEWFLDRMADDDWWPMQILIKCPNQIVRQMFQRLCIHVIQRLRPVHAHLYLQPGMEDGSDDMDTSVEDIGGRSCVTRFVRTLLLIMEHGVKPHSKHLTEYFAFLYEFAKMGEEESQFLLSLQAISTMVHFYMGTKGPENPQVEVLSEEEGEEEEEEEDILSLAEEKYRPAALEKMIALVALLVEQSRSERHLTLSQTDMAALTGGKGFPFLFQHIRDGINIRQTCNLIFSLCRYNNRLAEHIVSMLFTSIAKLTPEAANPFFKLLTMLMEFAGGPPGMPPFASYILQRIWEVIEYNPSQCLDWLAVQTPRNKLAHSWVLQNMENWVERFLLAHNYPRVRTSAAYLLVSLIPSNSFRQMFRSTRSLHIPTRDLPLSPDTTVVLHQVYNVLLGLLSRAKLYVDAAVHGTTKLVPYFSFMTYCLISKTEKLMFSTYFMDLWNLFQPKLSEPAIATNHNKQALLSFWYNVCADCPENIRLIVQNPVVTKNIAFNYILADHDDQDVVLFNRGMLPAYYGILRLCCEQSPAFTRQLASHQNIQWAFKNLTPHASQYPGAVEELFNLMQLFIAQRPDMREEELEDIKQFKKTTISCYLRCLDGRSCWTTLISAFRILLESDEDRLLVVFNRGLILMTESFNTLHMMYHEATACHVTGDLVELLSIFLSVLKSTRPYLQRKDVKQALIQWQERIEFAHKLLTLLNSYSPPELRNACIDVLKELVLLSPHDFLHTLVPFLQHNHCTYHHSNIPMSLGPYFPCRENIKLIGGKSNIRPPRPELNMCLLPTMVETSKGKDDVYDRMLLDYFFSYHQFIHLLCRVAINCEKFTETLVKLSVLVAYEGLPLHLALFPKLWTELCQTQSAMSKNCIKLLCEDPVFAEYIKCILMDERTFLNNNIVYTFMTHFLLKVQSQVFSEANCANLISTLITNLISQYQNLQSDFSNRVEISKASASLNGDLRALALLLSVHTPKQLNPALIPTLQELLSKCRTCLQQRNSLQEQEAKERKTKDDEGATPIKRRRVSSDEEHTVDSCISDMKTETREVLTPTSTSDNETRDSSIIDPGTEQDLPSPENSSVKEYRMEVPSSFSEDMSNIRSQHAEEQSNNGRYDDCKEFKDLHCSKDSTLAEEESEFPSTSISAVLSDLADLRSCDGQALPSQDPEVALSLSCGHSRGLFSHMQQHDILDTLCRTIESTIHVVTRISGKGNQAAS
Procedure, shortened: (§1)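 Labelled DUBs were enriched with NeutrAvidin, digested with LysC and trypsin, and run by diaPASEF LC-MS/MS. The labelling used Biotin-Ahx-Ub-VS at 0.5 µM final for 1 h on HEK293T lysate (495 µg per sample) previously treated in triplicate with fragment at 200 µM or vehicle for 3 h. Values are average log2 fragment/vehicle ratios by unpaired t-test on global-median-normalised Spectronaut quantities of proteins with ≥2 unique peptides.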

USP36 = biological target: T1, USP36 (UniProt Q9P275)
T1 sequence (whole entry): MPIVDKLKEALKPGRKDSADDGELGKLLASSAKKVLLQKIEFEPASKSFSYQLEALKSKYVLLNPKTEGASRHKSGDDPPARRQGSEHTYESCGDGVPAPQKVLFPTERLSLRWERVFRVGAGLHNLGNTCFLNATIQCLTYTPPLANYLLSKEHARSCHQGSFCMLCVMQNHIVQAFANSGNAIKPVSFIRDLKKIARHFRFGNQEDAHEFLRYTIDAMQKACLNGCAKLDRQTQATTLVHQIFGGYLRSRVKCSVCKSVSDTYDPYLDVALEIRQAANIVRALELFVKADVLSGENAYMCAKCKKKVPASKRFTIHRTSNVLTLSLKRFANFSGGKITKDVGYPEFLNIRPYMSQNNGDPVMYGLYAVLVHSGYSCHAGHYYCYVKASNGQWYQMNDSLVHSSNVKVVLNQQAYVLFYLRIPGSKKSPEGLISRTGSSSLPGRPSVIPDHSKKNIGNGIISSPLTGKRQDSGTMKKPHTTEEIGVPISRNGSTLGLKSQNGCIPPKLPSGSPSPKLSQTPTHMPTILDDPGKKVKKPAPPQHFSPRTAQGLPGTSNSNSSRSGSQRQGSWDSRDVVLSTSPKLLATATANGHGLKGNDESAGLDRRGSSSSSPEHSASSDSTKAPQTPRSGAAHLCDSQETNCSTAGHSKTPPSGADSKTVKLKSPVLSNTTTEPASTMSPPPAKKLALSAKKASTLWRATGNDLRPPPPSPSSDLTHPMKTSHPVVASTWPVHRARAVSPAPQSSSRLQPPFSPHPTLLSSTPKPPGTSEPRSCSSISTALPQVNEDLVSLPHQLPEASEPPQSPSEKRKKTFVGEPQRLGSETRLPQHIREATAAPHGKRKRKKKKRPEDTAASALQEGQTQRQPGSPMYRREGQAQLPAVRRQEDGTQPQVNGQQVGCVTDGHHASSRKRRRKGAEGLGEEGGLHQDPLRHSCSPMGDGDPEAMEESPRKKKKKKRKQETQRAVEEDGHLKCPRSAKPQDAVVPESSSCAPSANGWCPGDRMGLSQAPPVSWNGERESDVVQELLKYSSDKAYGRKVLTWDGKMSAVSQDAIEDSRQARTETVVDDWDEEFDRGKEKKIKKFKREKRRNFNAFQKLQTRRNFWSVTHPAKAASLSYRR
Procedure, shortened: as §1

USP38 = biological target: T2, USP38 (UniProt Q8NB14)
T2 sequence (whole entry): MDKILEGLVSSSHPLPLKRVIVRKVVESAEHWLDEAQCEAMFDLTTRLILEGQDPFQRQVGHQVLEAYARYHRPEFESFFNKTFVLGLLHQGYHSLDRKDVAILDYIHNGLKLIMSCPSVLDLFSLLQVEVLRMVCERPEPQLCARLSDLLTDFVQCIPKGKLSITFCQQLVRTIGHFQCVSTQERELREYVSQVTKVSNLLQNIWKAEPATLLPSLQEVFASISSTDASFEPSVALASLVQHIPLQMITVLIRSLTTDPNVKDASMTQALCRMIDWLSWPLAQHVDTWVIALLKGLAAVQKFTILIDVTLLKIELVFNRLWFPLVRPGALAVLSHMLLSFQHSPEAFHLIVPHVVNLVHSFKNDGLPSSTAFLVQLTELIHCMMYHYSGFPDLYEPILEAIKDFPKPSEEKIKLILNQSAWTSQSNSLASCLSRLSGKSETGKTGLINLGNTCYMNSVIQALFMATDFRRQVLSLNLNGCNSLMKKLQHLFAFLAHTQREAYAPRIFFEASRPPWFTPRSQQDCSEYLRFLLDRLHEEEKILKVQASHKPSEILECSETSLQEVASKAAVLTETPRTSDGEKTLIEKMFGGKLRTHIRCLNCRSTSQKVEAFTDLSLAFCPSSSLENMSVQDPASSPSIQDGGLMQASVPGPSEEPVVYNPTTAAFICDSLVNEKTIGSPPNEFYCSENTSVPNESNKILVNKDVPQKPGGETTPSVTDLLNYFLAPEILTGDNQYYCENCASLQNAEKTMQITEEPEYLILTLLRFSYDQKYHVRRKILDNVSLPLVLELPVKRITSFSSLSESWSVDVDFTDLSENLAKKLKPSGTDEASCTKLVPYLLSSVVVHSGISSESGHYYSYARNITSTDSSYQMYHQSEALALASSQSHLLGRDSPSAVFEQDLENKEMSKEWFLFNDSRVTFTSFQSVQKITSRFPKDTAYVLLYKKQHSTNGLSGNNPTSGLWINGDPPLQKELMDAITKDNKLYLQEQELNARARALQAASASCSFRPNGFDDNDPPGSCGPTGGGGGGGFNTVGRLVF
Procedure, shortened: as §1

USP39 = biological target: T3, USP39 (UniProt Q53GS9)
T3 sequence (whole entry): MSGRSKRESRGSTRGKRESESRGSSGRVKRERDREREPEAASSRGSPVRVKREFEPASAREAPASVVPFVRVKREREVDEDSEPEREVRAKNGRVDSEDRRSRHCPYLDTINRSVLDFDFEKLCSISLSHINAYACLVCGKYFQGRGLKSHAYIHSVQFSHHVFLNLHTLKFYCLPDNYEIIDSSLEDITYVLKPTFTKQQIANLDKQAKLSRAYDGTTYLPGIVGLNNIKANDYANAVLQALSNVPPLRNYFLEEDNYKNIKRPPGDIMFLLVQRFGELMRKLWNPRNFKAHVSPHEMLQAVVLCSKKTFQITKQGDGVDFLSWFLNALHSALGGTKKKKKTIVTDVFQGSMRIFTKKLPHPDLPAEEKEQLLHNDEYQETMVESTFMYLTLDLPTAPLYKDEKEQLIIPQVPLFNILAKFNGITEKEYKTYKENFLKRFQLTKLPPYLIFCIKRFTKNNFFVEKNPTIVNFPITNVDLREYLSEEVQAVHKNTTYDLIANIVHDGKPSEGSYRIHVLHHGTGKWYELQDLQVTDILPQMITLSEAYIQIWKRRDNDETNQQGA
Procedure, shortened: as §1

USP4 = biological target: T4, USP4 (UniProt Q13107)
T4 sequence (whole entry): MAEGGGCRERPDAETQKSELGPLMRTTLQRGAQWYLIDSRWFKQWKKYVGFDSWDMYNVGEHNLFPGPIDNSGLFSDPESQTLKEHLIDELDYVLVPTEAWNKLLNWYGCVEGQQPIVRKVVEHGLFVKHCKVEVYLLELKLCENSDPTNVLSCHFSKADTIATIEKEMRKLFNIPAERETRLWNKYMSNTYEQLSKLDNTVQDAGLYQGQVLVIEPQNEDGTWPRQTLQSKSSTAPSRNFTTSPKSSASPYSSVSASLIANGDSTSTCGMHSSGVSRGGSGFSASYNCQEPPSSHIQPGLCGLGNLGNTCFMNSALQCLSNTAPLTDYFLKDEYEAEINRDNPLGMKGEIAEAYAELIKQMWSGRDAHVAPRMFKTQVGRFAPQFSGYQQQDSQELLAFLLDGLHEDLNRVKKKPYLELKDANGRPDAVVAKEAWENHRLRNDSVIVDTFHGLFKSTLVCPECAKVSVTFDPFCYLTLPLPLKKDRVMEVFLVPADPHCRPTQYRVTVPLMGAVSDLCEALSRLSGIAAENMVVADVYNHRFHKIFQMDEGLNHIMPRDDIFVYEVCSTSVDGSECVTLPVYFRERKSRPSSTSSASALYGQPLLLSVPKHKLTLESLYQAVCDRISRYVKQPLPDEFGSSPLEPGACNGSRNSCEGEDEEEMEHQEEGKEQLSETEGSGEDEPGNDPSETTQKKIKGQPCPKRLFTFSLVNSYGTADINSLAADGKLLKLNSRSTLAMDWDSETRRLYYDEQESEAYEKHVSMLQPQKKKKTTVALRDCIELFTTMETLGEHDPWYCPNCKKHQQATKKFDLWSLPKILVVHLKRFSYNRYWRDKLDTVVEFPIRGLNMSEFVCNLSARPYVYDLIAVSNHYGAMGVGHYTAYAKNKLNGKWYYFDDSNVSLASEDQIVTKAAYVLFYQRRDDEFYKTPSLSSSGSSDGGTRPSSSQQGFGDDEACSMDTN
Procedure, shortened: as §1

Measured: log2 ratio of Biotin-Ahx-Ub-VS probe labelling

Cc1ccccc1C1(CNC(=O)CCl)CCOCC1
inactive: USP34 0.051 | USP36 0.0925 | USP38 -0.0365 | USP39 -0.165 | USP4 -0.221
